Hit rate of the full screen: of about 53,000 sequences, about 3,700 (7%) were called active.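 Rule for the calls: active = gene knockdowns whose robust z-score for IL-1 alpha signal is at least 2 or at most -2, so actives lie on both sides; inactive = the rest.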 Only a selection was taken, and actives are over-represented in it overall.

A short description of this experiment: Components of the Cytosolic LPS Sensing Pathway: Gene Identification via Genome-wide siRNA Screen.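 Note: robust z of the log signal after scaling to non-targeting control siRNA wells of the plate.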 To be noted: RAW264.7 macrophages, IL-1a HTRF, actives lie on both sides, screened at 100 nM (by protocol), cells primed 5 h with Pam3CSK4 first. The method, boiled down: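 Knockdown: 100 nM siRNA, 48h, RAW264.7. Stimulation: Pam3CSK4 5 h, then LipidA via TransIT-TKO 24 h. Output: supernatant IL-1a HTRF, negative-control-normalized, log robust z-score; viability by CellTiter-Glo.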
In general terms: In TR-FRET formats the signal depends on donor and acceptor labels being close together.
With GGUGCUGUUGAAUUGUGGGTT against Wdr77, the z-score was -0.366 (inactive).

Consider CCGAAGUUCACCCUAAAGGTT against Lmna, for which the z-score is -0.485 (inactive).

As for GCCAUGUUCCCAUUUAACUTT against A730018C14Rik, the z-score is 1.34 (inactive).

For GGAAAAGUCCCGUAUGGAGTT against Gcc1, the z-score was -3.14 (active).

Regarding GCUGAAGGGACUCUAACCATT against Ihh, the z-score is 0.715 (inactive).

For GGAUUCUGAACCUUACAGATT against Hoxd9, the z-score was 1.61 (inactive).

On to CCACCUUCCUAUGUUUGUATT against Ebf2, for which the z-score is 3.73 (active).

Turning to GGUAGUUGUGCCAGAAAAATT against Garre1, the z-score was 0.0675 (inactive).

For the sequence CGUAUGGAGUCCAUUACUATT against Frmd4b, the z-score is 0.341 (inactive).

As for “CGAAAACUUCAUAGCUACATT against Hmg20a”, the z-score is -1.95 (inactive).

On to GGAAUUUGUGGAGAAACUATT against Gabbr1, for which the z-score was -0.232 (inactive).

Take GGUUGCUAUUAUUAUUGGATT against Fnbp4: the z-score is 0.678 (inactive).

As for GCGAGGUGUCUCUAUCAACTT against Mrpl11, the z-score was 3.37 (active).

For the sequence CCGCACAGACCAUAGUAGATT against Pudp, the z-score was 0.261 (inactive).

Regarding CCUGUCCAGGGUUUGACCATT against Man2c1, the z-score was -1.12 (inactive).

In the case of GGAUCUUCAGGAAAACAGATT against Fam181b, the z-score is -0.955 (inactive).

For the sequence GGCUCAAAGGAGGGUAGAGTT against Lcn8, the z-score is 3.18 (active).

Consider GGAUUCAAACAAUGAGCUCTT against Fam126b, for which the z-score is 0.9 (inactive).

Take GCUAUUCAAUCUGAGGAAATT against Olfr1278: the z-score is 0.246 (inactive).

Take GCGUGUCUUGCUCUUUUGATT against Usp22: the z-score is -1.21 (inactive).

Regarding GCAAGAUUGGAAUGCUCCATT against 3830403N18Rik, the z-score was 0.309 (inactive).

As for GGUCUGAGCUUCCAAUAACTT against Reep5, the z-score was 0.183 (inactive).

Regarding GUCACAAGCUGUCCAACAATT against Ndufa7, the z-score was -2.25 (active).

For GGAGAAAGCAGAGAUAAAATT against Cdk11b, the z-score is -1.8 (inactive).

Consider “GGAAAGACCACCAAAUCCCTT against Dpy30”, for which the z-score was 1.48 (inactive).

For GCCUUUUAUACAUGUUUGATT against B130024G19Rik, the z-score is -1.55 (inactive).

Consider GCCCAGUUUGGUUAUGUAUTT against Yipf7, for which the z-score is 0.115 (inactive).

In the case of GGUCCAAGAGAAAUGUGUATT against Hacd4, the z-score is -2.55 (active).

Regarding CGGAAAAAUGGAAGUAUAGTT against Mrtfb, the z-score was -0.687 (inactive).

Turning to GGUGGAAGACAAGAGGAUATT against Sytl5, the z-score was -0.474 (inactive).

With GCAUGUUAAGCCUUGUAUATT against Tnpo1, the z-score was -1.67 (inactive).

On to CCCUGAAAAUUAUCGAGCGTT against Galnt18, for which the z-score was -0.493 (inactive).

With GGCACUUAAGGAAAUUGGGTT against Bloc1s1, the z-score is -2.02 (active).

GGGAAAUCAGAUAAAGCCCTT against Myl12a: the z-score is 0.874 (inactive).

GGUUAUUACCCAGUUCACGTT against Pramel1: the z-score is -0.668 (inactive).

In the case of ACUGUUUAAUCACUGUGGUTT against Olfr891, the z-score is -0.994 (inactive).

GGAAUAUUAUGGGUAUCGATT against Cacna1s: the z-score was 0.952 (inactive).

In the case of GGCUCUAACUGUGAGAAGATT against Dll3, the z-score is -2.44 (active).

Take GGAUGUUCAACCUAAACGATT against Ferd3l: the z-score was -0.347 (inactive).

For the sequence GGUCCUGAAGAUACAUAUUTT against Taf2, the z-score was -2.42 (active).

With GCGAUAUGCAGAGAAGCGGTT against Prpf8, the z-score was -1.63 (inactive).

On to GUCACUGUGAUGGGAAAUUTT against Olfr895, for which the z-score is -0.847 (inactive).

For ACAAGAUUGGGAUCAUCUATT against Rpl23a, the z-score is 0.521 (inactive).

As for GGAUCUCCAGAGCAGAAAATT against Nckap5, the z-score is -1.64 (inactive).

Turning to CCUUAAGGAACUAGGAUUCTT against Lgr5, the z-score was 1.05 (inactive).

For GGAAAUGACGAGAAGAAAGTT against Mapt, the z-score is -0.0597 (inactive).

Turning to GCUAGUAUUCUAAGAUCUUTT against Mpp6, the z-score was 2.25 (active).

For the sequence GGCUAUGAAUAAACUUUUCTT against Olfr1016, the z-score is 0.429 (inactive).

In the case of CCCUGUUAUUAUCUUGAUUTT against Arv1, the z-score is -1.16 (inactive).

In the case of GGAACGUGAAUCUACAGCATT against Tex43, the z-score was -2.73 (active).

Take GCAUGCCCGUAAUCAAGUGTT against Racgap1: the z-score is 0.104 (inactive).

GGACUUUAGUGACAGCUAUTT against Fam243: the z-score is -0.233 (inactive).

GGUGAUAUCUUUCCAUCUUTT against Wiz: the z-score was -0.176 (inactive).

Take GCAAAUAAUGAGGUCCAGATT against Rbms2: the z-score was -0.377 (inactive).

Turning to GGAAAUUAGUGCUGGGCGUTT against Erbb3, the z-score is 0.424 (inactive).

Consider GGCUUUGGUCAAGGAGAAGTT against Pias4, for which the z-score was -1.32 (inactive).

On to GGUGAUAUGUGUGGGCUUGTT against Fahd2a, for which the z-score was -2.06 (active).

For GGACAUUCUCAAAUCUUGATT against Praf2, the z-score is 0.244 (inactive).

As to GCCGAGCAGAUGUACAGAATT against Zfp39, the z-score was 2.93 (active).

Consider GGCUUGAUGGGCUUUUUGCTT against Ndufb8, for which the z-score was 0.285 (inactive).

Take GCUAGGAACGAGGAGCUAATT against Prrt3: the z-score is 1.07 (inactive).

As to GCUCAACAAAGCCUGUUCGTT against Zp3, the z-score is 2.35 (active).

As for GGCUAUCACCUCCAACACCTT against Fkbp8, the z-score is -1.04 (inactive).

Regarding GCUACAGGGAAAAAGUUCCTT against Olfr994, the z-score is 0.383 (inactive).

For GCCGGAUUGAGAUCUCUAUTT against 1500015L24Rik, the z-score was 0.734 (inactive).

Regarding GCCAACCUCUGUGUGUAUUTT against Olfr1263, the z-score is 0.799 (inactive).

Consider CCAGCAAAUAUCCUAGUAATT against Cdk19, for which the z-score is 0.111 (inactive).

For the sequence GGAAACCUUUACCAUAAACTT against Epdr1, the z-score was -2.35 (active).

For the sequence GGGUUCACGAAAGAGUAAATT against Clcn5, the z-score is -1.21 (inactive).

Turning to GGGUUUUAGAAUGAAAUACTT against Emc6, the z-score was 2.35 (active).

For the sequence GGAAUAUUGGUUGUGAUGATT against Ralb, the z-score was -0.197 (inactive).

As to GGAACUGAUCUGGAAGAAUTT against Sord, the z-score is -0.392 (inactive).

For GCACUGGAAAUUGUAUAAATT against Hyal6, the z-score was 2.19 (active).

For ACCUGAAUUUGGUGACUGATT against Rdh18-ps, the z-score was 0.368 (inactive).

For GGAUAAGAAGAUGAGGCAGTT against Mns1, the z-score was -0.0977 (inactive).

Regarding GGAGCUUCGAAAAAAGUUGTT against Pex16, the z-score is 0.329 (inactive).

Regarding GGUAUACCACUAUUCUCACTT against Olfr649, the z-score was 0.705 (inactive).

Regarding GCCUUUACUGGAUUCAUUGTT against Acadm, the z-score is 2.53 (active).

In the case of GGUUAUCCGUGGUAACCAUTT against Taok3, the z-score was 0.78 (inactive).

As to CCAUUGUCACUCCUAGUGUTT against Olfr1361, the z-score is 1.03 (inactive).

For the sequence GGACUCAAUAAGAACCUCGTT against Papss1, the z-score was -1.25 (inactive).

Consider GCUUCUUCCUUAGAUGGCATT against Kcnb1, for which the z-score is -1.32 (inactive).

In the case of GCUCUACAUGAAAACACUGTT against Gpat4, the z-score is -0.28 (inactive).

Consider GCUAUCUCUGCUAAUAAAGTT against Col6a1, for which the z-score is -0.203 (inactive).

Turning to GCGGUUAUCUGCAUAUAGATT against Ahctf1, the z-score is -2.47 (active).

On to GCCACUGGUUCACCAUGCATT against Ugt1a9, for which the z-score was -0.52 (inactive).

GAUUUUCCUCUACUGUCCUTT against U90926: the z-score is -0.532 (inactive).

For the sequence GCUGCUAUGACCUAUGGCATT against Sptlc2, the z-score is -0.543 (inactive).

Regarding GGAUGGUACAGGUCUGGUGTT against Fgfr3, the z-score was 4.82 (active).

CCUCAUAGGCUUGACAAUUTT against Exoc2: the z-score is -0.0626 (inactive).

Take CGAUAAUGAAAGUGACCAUTT against Uri1: the z-score is -0.0814 (inactive).

GGAAGUGCUCUGCUGUACATT against Eml6: the z-score is 0.655 (inactive).

On to CCUGUGUCAAUCCUGUGCATT against Ifitm7, for which the z-score is 0.0113 (inactive).

GGUCUUACGCAAAACGGUCTT against Csf1r: the z-score is 2.86 (active).

As for GGAUCAUUCGGACAAAAGUTT against Pax5, the z-score was -1.31 (inactive).

Turning to GCGUUUGGGCCGGAAGAAATT against Smo, the z-score was 0.57 (inactive).

Regarding GGAAGAAGACACAAAAAAUTT against Rcan3, the z-score was 3.53 (active).

As to CCGUGAAAAUCAGUAAUUATT against Cacybp, the z-score is -0.546 (inactive).

With GGAUGAAUAAGGACAGAUUTT against Phospho2, the z-score was 0.335 (inactive).

Turning to GGAUUUGGCAACAGACUUUTT against Ryr2, the z-score is -0.391 (inactive).

Turning to CGUGAAGAUUGACGUGUUUTT against Pcyox1, the z-score was 1.06 (inactive).

GGAGGAAAGACGAAUCAACTT against Clcn7: the z-score is 1.44 (inactive).

Take CCAGAUGUUGGAUAAAACGTT against Fbxw10: the z-score was -0.333 (inactive).

As for GCUCACCUGAGUCAAUGAUTT against Nr5a2, the z-score is -2.25 (active).

Take GGACAAGCUGAGGUGAAAATT against Maats1: the z-score is -1.08 (inactive).

With GGAGCUGUCCAGGUUUAUUTT against Psmd6, the z-score was -2.72 (active).

On to GGAAUCCUUUUCUUUCUAATT against Slc13a1, for which the z-score was 0.0492 (inactive).

Consider GGAAAGAUUCAAAGAACCUTT against Rpia, for which the z-score is 1.45 (inactive).

The values above are taken from PubChem BioAssay AID1508600 (Functional Genomics Laboratory (NCATS/FGL), 2020).
